This note sets out measurements from ChEMBL document CHEMBL1157539, “Thousands of chemical starting points for antimalarial lead identification” (Nature, 2010).

Holding throughout (type): functional
For assay [1], the system named is Plasmodium falciparum. Briefly: GSK_TCMDC: Inhibition of Plasmodium falciparum 3D7 in whole red blood cells, using parasite LDH activity as an index of growth. Test compounds present at 2uM.
Assay [2] deals with Plasmodium falciparum. Kind of assay: GSK_TCMDC: Inhibition of Plasmodium falciparum Dd2 in whole red blood cells, using parasite LDH activity as an index of growth. Test compounds present at 2uM.
For the next assay, the system named is HepG2. Briefly: GSK_TCMDC: Percent inhibition of human HepG2 cell line. Test compounds present at 10uM.

For `CCc1ccc(C2CCN(CCCCNC(=O)c3ccc(-c4ccc(C(F)(F)F)cc4)cc3)CC2)c(OCCO)c1.Cl`, the Inhibition (commonly the relative decrease from the control value, in per cent) in the assay on Plasmodium falciparum [1] amounted to 100%; in the assay with Plasmodium falciparum [2], 69%; with HepG2 it was 82%.

Turning to `CC(C)CNCc1ccc(-c2cccc(CN(CCN(C)C)C(=O)CCC3CCCC3)c2)cc1.O=C(O)C(F)(F)F`, the figures for the Inhibition with Plasmodium falciparum [1], in the assay with Plasmodium falciparum [2] and in the assay with HepG2 were 100%, 81% and 56%, respectively.

`CCOC(=O)[C@H](Cc1cccc2ccccc12)NC(=O)[C@H](CCC(=O)OC(C)(C)C)NC(=O)c1ccc(N(C)Cc2cnc3nc(N)nc(N)c3n2)cc1`: the Inhibition with Plasmodium falciparum [1] worked out at 93%; in the assay on Plasmodium falciparum [2] it was 96%; in the assay on HepG2, 66%.

For the molecule `O=C(Nc1cccc(F)c1)N[C@H]1CCN(CCCCCNC(=O)C2CC2c2ccc(Cl)c(Cl)c2)C1` (stereo partly drawn), the Inhibition in the assay with Plasmodium falciparum [1] is listed as 90%; in the assay with Plasmodium falciparum [2], 1%; in the assay on HepG2, 41%.

As for `Cc1cc(NC(=O)c2cccs2)ccc1OC1CCN(Cc2ccc(F)cc2)C1.O=C(O)C(F)(F)F` (stereo not drawn), the Inhibition in the assay on Plasmodium falciparum [1] amounted to 95%; in the assay on Plasmodium falciparum [2], 92%; with HepG2, 0%.

`O=C(c1ccc(F)c(F)c1)N1CCOC(CCN2CCC(c3ccccc3)CC2)(c2ccc(Cl)c(Cl)c2)C1` (stereo not drawn): the Inhibition with Plasmodium falciparum [1] turned out to be 89%; with Plasmodium falciparum [2], 75%; in the assay on HepG2, 51%.

On to `[O-][s+]1nc(NCCCN(Cc2cccs2)c2ccccn2)c(NCc2ccccc2)n1` (stereo not drawn), for which the Inhibition was 92% with Plasmodium falciparum [1], 25% in the assay with Plasmodium falciparum [2] and 10% in the assay on HepG2.

For `CCOc1ccc(-c2nonc2NC(=O)c2ccc(OC)cc2)cc1OCC`, the Inhibition with Plasmodium falciparum [1] is given as 98%; with Plasmodium falciparum [2], 77%; in the assay on HepG2 it was 0%.

On to `Nc1ccc(Oc2ccc(Cc3cnc(N)nc3N)cc2)cc1`, for which the Inhibition in the assay on Plasmodium falciparum [1] worked out at 86%; in the assay on Plasmodium falciparum [2], 5%; in the assay on HepG2, 10%.

On to `Cc1cc(N(C)C)nc(Nc2ccc(NC(=O)c3ccccc3F)cc2)n1`, for which the Inhibition came out at 89% with Plasmodium falciparum [1], 26% in the assay on Plasmodium falciparum [2] and 0% with HepG2.

`CC(C)Nc1nc(NC2CCCCC2)nc(N2CCCCCCC2)n1`: the Inhibition in the assay with Plasmodium falciparum [1] is 86%; in the assay with Plasmodium falciparum [2], 96%; in the assay with HepG2 it was 13%.

Turning to `CCCCCCc1cc(OC)c(OC)cc1C(C)Nc1ccnc2cc(Cl)ccc12` (stereo not drawn), the values for the Inhibition in the assay on Plasmodium falciparum [1], with Plasmodium falciparum [2] and in the assay with HepG2 were 95%, 79% and 6%, respectively.

Regarding `CCOC(=O)Cn1ccc2c(NCc3ccccc3)nc(C)nc21`, the Inhibition with Plasmodium falciparum [1] came out at 96%; in the assay with Plasmodium falciparum [2], 0%; in the assay with HepG2, 64%.

With `CC(C)CCN(Cc1cncn1Cc1cccc(C(F)(F)F)c1)C(=O)c1ccccc1C#N`, the figures for the Inhibition with Plasmodium falciparum [1], in the assay with Plasmodium falciparum [2] and in the assay with HepG2 were 99%, 96% and 0%, respectively.

As to `CC(=O)Nc1ccc(NC(=O)c2cc(-c3cc(Cl)ccc3O)n[nH]2)cc1`, the Inhibition turned out to be 100% in the assay with Plasmodium falciparum [1], 100% in the assay on Plasmodium falciparum [2] and 1% in the assay with HepG2.

For `CC(=O)Nc1ccccc1OCc1cc2cc(C(=O)N3CCC(N4C(=O)OCc5ccccc54)CC3)ccc2o1`, the Inhibition is on record as 99% in the assay with Plasmodium falciparum [1], 98% in the assay with Plasmodium falciparum [2] and 34% in the assay with HepG2.

With `Cc1cccc2nc(-c3ccc(-c4cccc(NC(=O)COc5ccccc5C(N)=O)c4)s3)[nH]c12`, the values for the Inhibition in the assay with Plasmodium falciparum [1], in the assay on Plasmodium falciparum [2] and in the assay on HepG2 were 99%, 19% and 80%, respectively.

With `C=CCN(c1ccc(OC)cc1)S(=O)(=O)c1ccc(Cl)c(C(=O)Nc2cccc(C#N)c2)c1`, the results for the Inhibition with Plasmodium falciparum [1], in the assay on Plasmodium falciparum [2] and in the assay on HepG2 were 96%, 73% and 6%, respectively.

In the case of `NC(=O)C1CCN(Cc2ccc(-c3ccc(-c4nc5cc(C(F)(F)F)ccc5[nH]4)s3)cc2)CC1.O=C(O)C(F)(F)F`, the results for the Inhibition with Plasmodium falciparum [1], in the assay on Plasmodium falciparum [2] and in the assay with HepG2 were 99%, 91% and 22%, respectively.

In the case of `Cl.O=C(Nc1ccnc2ccccc12)NC1CCN(CCc2ccccc2)CC1`, the Inhibition in the assay with Plasmodium falciparum [1] was 100%; with Plasmodium falciparum [2], 43%; in the assay on HepG2, 7%.

For the molecule `FC(F)c1nc2ccccc2n1-c1nc(N2CCOCC2)nc(N2CCOCC2)n1` [ZSTK-474], the results for the Inhibition in the assay with Plasmodium falciparum [1], in the assay with Plasmodium falciparum [2] and with HepG2 were 99%, 99% and 47%, respectively.

For `CCn1ccc2c(N3CCCS3(=O)=O)cc(C(=O)N[C@@H](Cc3ccccc3)[C@H](O)CNC(C)(C)CCCC(C)C)cc21`, the Inhibition in the assay on Plasmodium falciparum [1] was found to be 97%; in the assay with Plasmodium falciparum [2] it was 98%; in the assay on HepG2 it was 8%.

Consider `CC(CN1CCN(C)CC1)C(=O)Nc1cccc(-c2cccc(-c3nc4ccccc4[nH]3)c2)c1` (stereo not drawn), for which the Inhibition with Plasmodium falciparum [1] was determined as 88%; in the assay with Plasmodium falciparum [2] it was 19%; in the assay on HepG2, 23%.

With `NC(=O)c1ccccc1Nc1nc(Nc2ccc(N3CCOCC3)cc2)ncc1[N+](=O)[O-].O=C(O)C(F)(F)F`, the values for the Inhibition with Plasmodium falciparum [1], in the assay with Plasmodium falciparum [2] and with HepG2 were 98%, 96% and 53%, respectively.

For the molecule `Cc1cc(O)c2c(c1)OC(C)(C)C=C2C1=CCN(Cc2ccccc2)CC1`, the Inhibition in the assay with Plasmodium falciparum [1] is given as 96%; with Plasmodium falciparum [2], 1%; with HepG2, 0%.

Regarding `COc1ccc(C=NN=c2cc(C)[nH]c3ccccc23)c2ccccc12`, the Inhibition in the assay on Plasmodium falciparum [1] was found to be 99%; with Plasmodium falciparum [2] it was 69%; in the assay with HepG2, 26%.

Take `COc1cccc2cc(C(=O)N[C@@H](CC(C)C)C(=O)N[C@H](/C=N/NC(=O)OC(C)(C)C)CC(=O)OC(C)(C)C)oc12`: the Inhibition is listed as 85% in the assay on Plasmodium falciparum [1], 57% with Plasmodium falciparum [2] and 4% in the assay on HepG2.

For `COc1cc2nc(N3CCC(CNC(=O)c4ccc(-c5ccccc5)cc4)CC3)nc(N)c2cc1OC`, the figures for the Inhibition in the assay on Plasmodium falciparum [1], in the assay on Plasmodium falciparum [2] and in the assay with HepG2 were 93%, 92% and 11%, respectively.

With `COc1cc(NC(=O)/C=C/c2cc(F)cc(F)c2F)cc(OCCN2CCC3(CC2)OCCO3)c1.O=C(O)C(=O)O`, the values for the Inhibition with Plasmodium falciparum [1], in the assay with Plasmodium falciparum [2] and in the assay with HepG2 were 98%, 26% and 17%, respectively.

In the case of `N#Cc1ccc(Cn2ccc3c4c(N)nc(N)nc4ccc32)cc1`, the Inhibition with Plasmodium falciparum [1] is listed as 92%; in the assay on Plasmodium falciparum [2], 95%; in the assay on HepG2, 64%.

Consider `O=C1NC(c2ccc(N3CCCCCC3)cc2)Nc2ccccc21` (stereo not drawn), for which the Inhibition turned out to be 96% in the assay on Plasmodium falciparum [1], 96% in the assay on Plasmodium falciparum [2] and 19% with HepG2.
